Several values for one entry are separate records, joined by “and”; a condition that tells them apart may be missing. Equal entries are not always repeated. Records with an inconclusive call do not appear. Unmarked numbers belong to inactive results. The call rests on the fitted dose curve; in most records, active means well fitted curve in the direction sought with a large enough effect; inconclusive means small, poorly fitted or top-dose-only effect, or another doubt; inactive means no such curve, though single readings can be large or run the other way.
On the % scale 0 is the no-effect control and ±100 the full control effect.

The test is described as follows: qHTS Assay for Identifying Gametocytocidal Compounds (AID 743244).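 Further: actives lower the fluorescent signal which means gametocytes are killed.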 As to conditions: P. falciparum 3D7 stage III-V gametocytes, alamarBlue, 72 h; max response: stronger effect = lower value. A digest of the protocol: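 Using 20,000 stage III–V 3D7 gametocytes per well, compounds were incubated 72 h under 37 °C/5% CO2. Viability was then assessed by 24 h alamarBlue reduction, measured fluorometrically at 525/598 nm.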
With `N=C(N)SCCc1ccc(CCSC(=N)N)cc1`, the max response was 24%.

In the case of `C=CCN1C(=O)C(CC(C)C)NC1=S` (stereo not given), the max response was 24.3% and -10.7%.

`O=C(c1cc(O)c(O)c([N+](=O)[O-])c1)c1ccccc1F`: the max response is 18.1%.

Regarding `c1ccc2sc(SN3CCOCC3)nc2c1`, the max response was -2.78%.

`CN1[C@@H]2CC[C@H]1CC(OC(c1ccccc1)c1ccccc1)C2` (stereo not given in full): the max response was -0.265% and -8.62%.

For the molecule `CCC1C(=O)OCC1Cc1cncn1C` (stereo not given), the max response was -1.02% and -1.03% and -9.17%.

In the case of `C=CC(=O)c1ccc(CCCCCC)cc1`, the max response is 6.31%.

As to `CC(=O)O[C@H]1C[C@@]2(C)[C@@H](C[C@@H](O)[C@H]3[C@@]4(C)CC[C@@H](O)[C@@H](C)[C@@H]4CC[C@@]32C)/C1=C(\CCC=C(C)C)C(=O)O`, the max response is -4.85%.

For the molecule `O=C(O)[C@H](CC(=O)N1C[C@H]2CCCC[C@H]2C1)Cc1ccccc1`, the max response was -8.96%.

Regarding `O=C(O)c1cc(=O)c2c(Cl)cc(Cl)cc2[nH]1`, the max response is 14.4%.

`N#C/C(=C\c1ccc(-c2cc(Cl)ccc2Cl)o1)C(=O)Nc1cccc2ncccc12`: the max response was -7.88%.

Turning to `Nc1c(CC(=O)O)cccc1C(=O)c1ccc(Br)cc1`, the max response was 4.37%.

Consider `O=C(O)[C@@H]1C[C@H](C(=O)O)N1`, for which the max response is -2.93%.

With `COc1ccc(/C=C/C(=O)Nc2ccccc2C(=O)O)cc1OC`, the max response was 46% and -4.4%.

Take `CC[C@H]1OC(=O)[C@H](C)C(=O)[C@H](C)[C@@H](O[C@@H]2O[C@H](C)C[C@H](N(C)C)[C@H]2O)[C@](C)(OC)C[C@@H](C)C(=O)[C@H](C)[C@H]2N(CCCCn3cnc(-c4cccnc4)c3)C(=O)O[C@]12C`: the max response is -5.82% and 15.9%.

Take `CC(C)CC(NP(=O)(O)O[C@@H]1O[C@@H](C)[C@H](O)[C@@H](O)[C@H]1O)C(=O)NC(Cc1c[nH]c2ccccc12)C(=O)O` (stereo not given in full): the max response was 18.7%.

`N#C/C(=C\c1ccc(O)c(O)c1)C(=O)c1ccc(O)c(O)c1`: the max response was 10.5%.

For the molecule `OC[C@H]1O[C@@H](n2cnc3c(NC4CCCC4)ncnc32)[C@H](O)[C@@H]1O`, the max response was -3.53%.

Take `CCCCCCCCCCCCCCCCCC(=O)OC(CC(=O)O)C[N+](C)(C)C` (stereo not given): the max response was -2.89%.

On to `CCOC(=O)C1=C(C)NC(C)=C(C(=O)OCC)C1c1c(F)c(F)c(F)c(F)c1F`, for which the max response is 17%.

Regarding `Nc1nc(Nc2ccccc2)nc2c1ncn2[C@@H]1O[C@H](CO)[C@@H](O)[C@H]1O`, the max response was 17.1%.

In the case of `CCCCCCCCCCCCCCCC(=O)NCC(COP(=O)([O-])OCC[N+](C)(C)C)OCC` (stereo not given), the max response is 1.33%.

Turning to `CN(C)c1nc2c(Br)c(Br)c(Br)c(Br)c2[nH]1`, the max response was 21.9%.

Consider `CC(=O)SCC(CC(=O)c1ccc(C)cc1)C(=O)O` (stereo not given), for which the max response is 17.7%.

As to `CO/S(=N\S(=O)(=O)c1ccc(Cl)cc1)c1ccc([N+](=O)[O-])cc1` (stereo not given), the max response is 19.6%.

As to `Cc1nc2ccccc2n1Cc1ccc(Cl)cc1`, the max response is 3.69%.

On to `COc1cccc(OC)c1OCCNCC1COc2ccccc2O1` (stereo not given), for which the max response was 16.7%.

As to `CC[C@H]1OC(=O)[C@H](C)[C@@H](O[C@H]2C[C@@](C)(OC)[C@@H](O)[C@H](C)O2)[C@H](C)[C@@H](O[C@@H]2O[C@H](C)C[C@H](N(C)C)[C@H]2O)[C@](C)(O)C[C@@H](C)C(=O)[C@H](C)[C@@H](O)[C@]1(C)O`, the max response was 1.77% and 0.604%.

With `NC(=S)NCCC[C@H](N)C(=O)O`, the max response is 29.7%.

In the case of `CC(C(=O)O)c1ccc(C(=O)c2ccccc2)s1` (stereo not given), the max response was -0.0039%.

`COc1ccccc1N1CCN(CCCCNS(=O)(=O)c2cccc3c(N(C)C)cccc23)CC1`: the max response was 10.4%.

For `Nc1ncnc2c1ncn2[C@@H]1O[C@H](COP(=O)(O)CP(=O)(O)OP(=O)(O)O)[C@@H](O)[C@H]1O`, the max response is 13.9%.

As to `N#C/C(=C\c1ccc(O)c(O)c1)C(=O)NCc1ccccc1`, the max response is 12.2%.

As for `N=C(N)N`, the max response is -3.24%.

Consider `O=C(O)[C@@H]1C[C@@H](C(=O)O)N1`, for which the max response was 6.85%.
